# The full ranking holds about 81,000 sequences; the median of “one-hybrid fitness for binding parS DNA” is about -0.17, and the highest 2% start at about 0.51. The sample holds the highest values, similar sequences and a random draw of the others, so the mix is not that of the screen.
# B1: Caulobacter ParB omega fusion; a variant is named by its letters at X, in order, B8GW30 (parent)
# chain: MESVVVGEPGMSEGRRGLGRGLSALLGEVDAAPAQAPGEQLGGSREAPIEILQRNPDQPRRTFREEDLEDLSNSIREKGVLQPILVRPSPDTAGEYQIVAGERAWRAAQRAGLKTVPIMVRELDDLAVLEIGIIENVQRADLNVLEEALSYKVLMEKFERTQENIAQTIGKSXSHVANXMRLLXLPDEVQSYLVSGELTAXHARAIAAAADPVALAKQIIEGGLSVRETEALARKAPNLSAGKSKGGRPPRVKDTDTQALESDLSSVLGLDVSIDHRGSTGTLTITYATLEQLDDLCNRLTRGI
# Variants of: B1
# Assay: one-hybrid fitness for binding parS DNA (scaled: cognate 1, non-cognate 0); higher = stronger binding
# Conditions: with parS DNA site
# Summary of the method: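 Values were rescaled so that cognate is 1 and non-cognate is 0. Each is a fitness, the log change in a variant's read ratio to wild type from Illumina reads of plasmids before and after selection, with three replicate libraries pooled and variants under 10 reads dropped. Selection of the Caulobacter ParB libraries, four specificity codons randomised, used E. coli USO with a HIS3 reporter, site 19 bp from the promoter, on M9-minus-histidine with 0.1 mM IPTG and 5 mM 3-AT for 48 hours at 37°C.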
row,Variant,one-hybrid fitness for binding parS DNA
1,ATSF,≤ 0.2
2,PVTI,≤ 0.2
3,GNRN,≤ 0.2
4,MTHT,≤ 0.2
5,IATE,≤ 0.2
6,REKA,≤ 0.2
7,RSKA,0.716
8,RDKA,≤ 0.2
9,QRTQ,≤ 0.2
10,GFIG,≤ 0.2
11,RLRR,≤ 0.2
12,RLGR,≤ 0.2
13,RLSK,≤ 0.2
14,RLWH,0.3
15,RLGT,0.925
16,RLSM,0.329
17,RLWP,0.201
18,RLWT,0.889
19,RLRM,0.376
20,RLRT,0.834
21,RLGF,0.278
22,RLST,0.939
23,FKLC,≤ 0.2
24,YRAS,0.283

row,Variant,one-hybrid fitness for binding parS DNA
1,WVWC,≤ 0.2
2,TRNR,≤ 0.2
3,QCLA,≤ 0.2
4,HCDK,≤ 0.2
5,RLYM,0.364
6,RLCP,≤ 0.2
7,RLLD,0.231
8,RLYQ,≤ 0.2
9,RLLP,≤ 0.2
10,RLQT,0.946
11,RLYT,0.943
12,RLQF,0.229
13,RLCD,≤ 0.2
14,RLCT,0.923
15,RLQK,≤ 0.2
16,RLLT,0.961
17,YINM,≤ 0.2
18,QHNA,≤ 0.2
19,HQSH,≤ 0.2
20,KQRG,≤ 0.2
21,FYRR,≤ 0.2
22,EMVC,≤ 0.2
23,TCPF,≤ 0.2
24,RLHR,≤ 0.2

row,Variant,one-hybrid fitness for binding parS DNA
1,RLHY,0.473
2,RLHT,0.937
3,REQG,≤ 0.2
4,RHPG,0.451
5,RHYD,≤ 0.2
6,RHIG,0.705
7,RHQR,≤ 0.2
8,RHNF,≤ 0.2
9,RHIF,≤ 0.2
10,RHQG,0.973
11,RHNR,≤ 0.2
12,RHYP,≤ 0.2
13,RHYG,0.95
14,RHNG,0.953
15,HCSV,≤ 0.2
16,DCCS,≤ 0.2
17,HYWT,≤ 0.2
18,QSAL,≤ 0.2
19,FRKP,≤ 0.2
20,GIVG,≤ 0.2
21,PFTT,≤ 0.2
22,ALPV,≤ 0.2
23,QCAF,≤ 0.2
24,RHHK,≤ 0.2

row,Variant,one-hybrid fitness for binding parS DNA
1,RHDG,0.917
2,RHLG,0.967
3,RHDN,0.33
4,RHLF,0.23
5,RHHG,0.967
6,RHCG,0.95
7,RHCM,≤ 0.2
8,RHDD,≤ 0.2
9,RHLQ,≤ 0.2
10,RHCK,≤ 0.2
11,RHHQ,≤ 0.2
12,KRLV,≤ 0.2
13,YFQT,≤ 0.2
14,TWNC,≤ 0.2
15,KIDC,≤ 0.2
16,YREL,≤ 0.2
17,QRPG,≤ 0.2
18,ANRV,≤ 0.2
19,RHGH,≤ 0.2
20,RHRP,≤ 0.2
21,RHSQ,≤ 0.2
22,RHGP,≤ 0.2
23,RHSG,0.958
24,RHGG,0.939

row,Variant,one-hybrid fitness for binding parS DNA
1,RHRG,0.903
2,RHRH,0.232
3,RHSR,≤ 0.2
4,KVHG,≤ 0.2
5,IAKA,≤ 0.2
6,MESK,≤ 0.2
7,TRMT,≤ 0.2
8,GQVV,≤ 0.2
9,AIVR,≤ 0.2
10,KQMS,≤ 0.2
11,GWHV,≤ 0.2
12,VEGN,≤ 0.2
13,TSSY,≤ 0.2
14,ALYA,≤ 0.2
15,RLCA,0.609
16,NLNA,≤ 0.2
17,RLYA,0.607
18,RDNA,≤ 0.2
19,NLCA,≤ 0.2
20,RLNA,0.62
21,RLDA,0.588
22,DLDA,≤ 0.2
23,DLYA,≤ 0.2
24,DLCA,≤ 0.2

row,Variant,one-hybrid fitness for binding parS DNA
1,ASVG,≤ 0.2
2,YGDG,≤ 0.2
3,VARP,≤ 0.2
4,TRNE,≤ 0.2
5,SERK,≤ 0.2
6,TYPS,≤ 0.2
7,QKME,≤ 0.2
8,QGRS,≤ 0.2
9,LGAW,≤ 0.2
10,LDKA,≤ 0.2
11,WVHI,≤ 0.2
12,RLRA,0.727
13,NLRA,≤ 0.2
14,DLRA,≤ 0.2
15,SEQC,≤ 0.2
16,TFQR,≤ 0.2
17,NICA,≤ 0.2
18,RISA,0.608
19,RIYA,0.613
20,RIIA,0.499
21,RIPA,0.29
22,NISA,≤ 0.2
23,RICA,0.525
24,RILA,0.576

row,Variant,one-hybrid fitness for binding parS DNA
1,HSNV,≤ 0.2
2,QGKW,≤ 0.2
3,YPTH,≤ 0.2
4,PDPT,≤ 0.2
5,YNHR,≤ 0.2
6,PMSC,≤ 0.2
7,NLLT,≤ 0.2
8,NQHT,≤ 0.2
9,WWRT,≤ 0.2
10,PCFG,≤ 0.2
11,YQHR,≤ 0.2
12,NIRA,≤ 0.2
13,RIEA,0.451
14,RIQA,0.576
15,RIHA,0.574
16,RIGA,0.661
17,RIRA,0.672
18,TSST,≤ 0.2
19,VTVI,≤ 0.2
20,IMSG,≤ 0.2
21,ENNW,≤ 0.2
22,TFVM,≤ 0.2
23,KSAC,≤ 0.2
24,DWTC,≤ 0.2

row,Variant,one-hybrid fitness for binding parS DNA
1,TPML,≤ 0.2
2,CISV,≤ 0.2
3,RIWA,0.539
4,THES,≤ 0.2
5,MCDC,≤ 0.2
6,NYQC,≤ 0.2
7,NSQY,≤ 0.2
8,HMPR,≤ 0.2
9,PPDT,≤ 0.2
10,ARRF,≤ 0.2
11,RQHK,≤ 0.2
12,RQWG,0.877
13,RQWK,≤ 0.2
14,RQHF,0.231
15,RQRP,≤ 0.2
16,RQWM,0.233
17,RQRH,0.249
18,RQHG,1.01
19,RQRG,0.97
20,RQDD,≤ 0.2
21,RQDG,0.93
22,RQDH,≤ 0.2
23,WATG,≤ 0.2
24,TFEV,≤ 0.2

row,Variant,one-hybrid fitness for binding parS DNA
1,KKQL,≤ 0.2
2,VEMW,0.21
3,SPRE,≤ 0.2
4,VHIS,≤ 0.2
5,HAND,≤ 0.2
6,MQAL,≤ 0.2
7,RQQG,0.99
8,RQLG,0.982
9,RQQN,0.469
10,RQYH,≤ 0.2
11,RQQH,≤ 0.2
12,RQNM,0.325
13,RQNF,0.216
14,RQNG,1.01
15,RQYG,0.994
16,RQLH,≤ 0.2
17,RQYD,≤ 0.2
18,RQLD,≤ 0.2
19,YEKG,≤ 0.2
20,MTTE,≤ 0.2
21,PMRC,≤ 0.2
22,TKTN,≤ 0.2
23,ESQE,≤ 0.2
24,PCYG,≤ 0.2

row,Variant,one-hybrid fitness for binding parS DNA
1,FVTS,≤ 0.2
2,VWVK,≤ 0.2
3,TAGS,≤ 0.2
4,QLHQ,≤ 0.2
5,GGAM,≤ 0.2
6,MKCT,≤ 0.2
7,RQSG,0.984
8,RQGF,0.234
9,RQGG,0.945
10,RQSD,≤ 0.2
11,RQCR,≤ 0.2
12,RQSH,≤ 0.2
13,RQCY,0.412
14,RQCG,0.97
15,RQGQ,≤ 0.2
16,NETE,≤ 0.2
17,YGVD,≤ 0.2
18,VVSY,≤ 0.2
19,LSGR,≤ 0.2

# — a collection of fitness landscapes (doi:10.1016/j.celrep.2020.107928)
